From PubChem BioAssay AID504437 (Emory University Molecular Libraries Screening Center, 2011) come the findings set out here.

The whole screen tested about 2,100 compounds, of which about 940 (45%) were called active. So high a share suggests a set chosen from earlier hits. This is one part of a sample in which actives are shown more often than they occur.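 Rule for the calls: active = mean of three repeat readings of reporter signal inhibition above a set limit (cut at about 70% in these data); inactive = the rest.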

The nature of the experiment: retest of CHOP induction inhibitors, confirmation, cell-based (AID 504437).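 Note: 0% = tunicamycin plus vehicle and 100% = wells lacking tunicamycin.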 Particulars: CHO-CHOP promoter luciferase reporter, tunicamycin-induced, luminescence; at 10 µM; hits give high values. On the technique in general: Reporter assays use an easily measured gene product as a stand-in for the process of interest.
For `O=C(CSC1c2ccccc2-c2ccccc21)N/N=C/c1ccccc1`, the inhibition (in general, the change of the read-out against control, counted positive when it falls) is 70.5% (active).

Regarding `CCCCCCN=C(CC)c1c(O)n(CCCC)c(=O)[nH]c1=O`, the inhibition is 118% (active).
